The target in assay [1] is Cytochrome P450 3A4 (Homo sapiens) (UniProt P08684). Put plainly: qHTS Assay for Activators of Cytochrome P450 3A4 (AID 885; active means well fitted curve in the direction sought with a large enough effect; an effect the other way counts as inactive or inconclusive; further: nearly all actives have a fitted effect of over 65% in size). The gist of the method:
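Quantitative HTS format: compounds preincubated with 20nM human CYP3A4 and Luciferin-PPXE substrate at KM, reaction started by NADPH regeneration, stopped after 60 min, luciferase luminescence read 20 min later.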
A general note: qHTS replaces the single test concentration by a dilution series.

For assay [2], the target named is Bile acid receptor (Homo sapiens) (UniProt Q96RI1). Put plainly: qHTS assay for small molecule agonists of farnesoid X receptor signaling (AID 588527).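 Further: series mostly up to about 77 µM; 0% = vehicle basal and 100% = reference agonist.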 To be noted: HEK293T FXR-UAS-bla, beta-lactamase ratio, 16 h; activation: stronger effect = higher value. The gist of the method:
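Quantitative HTS used FXR-UAS-bla HEK293T cells with 16 h compound incubation at 37 C. EC50 values came from concentration-response curves normalized to chenodeoxycholic acid.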

In assay [3] the target is Glucocorticoid receptor (Homo sapiens) (UniProt P04150). Put plainly: qHTS assay for small molecule agonists of glucocorticoid receptor signaling (AID 588532; active means well fitted curve in the direction sought with a large enough effect in the signal ratio, with a control signal flat; the % refers to the signal ratio;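 further: 100% = dexamethasone at 0.1 µM and 0% = DMSO only wells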). To be noted: HeLa MMTV-bla, beta-lactamase ratio, agonist, 18 h; activation: stronger effect = higher value, percent of dexamethasone control, DMSO zero. The gist of the method: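 Quantitative HTS using CellSensor MMTV-bla HeLa cells in charcoal/dextran-treated serum; compounds tested up to 92 uM. After 18 h at 37 C, CCF4 dye reported reporter induction.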

Assay [4] has the same target. Put plainly: qHTS assay for small molecule antagonists of glucocorticoid receptor signaling (AID 588533; active means well fitted inhibition curve with a large enough effect in the signal ratio, with a control signal flat, not every such curve was filed as active; the % refers to the signal ratio;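 further: cells stimulated with 2 nM dexamethasone as agonist; on the % scale 0 is the no-effect control and ±100 the full control effect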). The gist of the method: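 Antagonist-mode qHTS: compound titrations added to GRE-bla HeLa cells, then dexamethasone 2 nM final; 18 h, 37 C. CCF4 FRET fluorescence normalized to dexamethasone and DMSO; IC50 from Hill fit.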
Assay [5] concerns the target Peroxisome proliferator-activated receptor delta (Homo sapiens) (UniProt Q03181). Put plainly: qHTS assay for small molecule agonists of peroxisome proliferator-activated receptor delta signaling (AID 588534).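 Further: 0% = DMSO basal wells and 100% = positive control agonist at 10 µM.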 The gist of the method: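 Reporter cells were plated and held 5 hrs at 37 C before compounds were added. After 18 hrs at 37 C, CCF4 dye was loaded for 2 hrs at RT and fluorescence measured.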

Assay [6] can be described thus: qHTS assay for small molecule antagonists of peroxisome proliferator-activated receptor delta signaling (AID 588535; active means well fitted inhibition curve with a large enough effect in the signal ratio, with a control signal flat, not every such curve was filed as active; the % refers to the signal ratio;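 on max response: cells co-treated with a PPAR-delta agonist as stimulator during compound exposure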). To be noted: HEK293T PPARd-UAS-bla, beta-lactamase FRET ratio, 18 h; 460 nm channel. The gist of the method: (§1)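 Cell-based beta-lactamase assay in antagonist mode: 4000 HEK293T PPAR-delta-UAS-bla cells per well, 5 hr preincubation then 18 hr compound incubation at 37 C. IC50 obtained by Hill equation fitting.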

The target in assay [7] is Peroxisome proliferator-activated receptor delta (Homo sapiens) (UniProt Q03181). The description is as above. The gist of the method:
as §1

Assay [8] deals with Vitamin D3 receptor (Homo sapiens) (UniProt P11473). Put plainly: qHTS assay for small molecule antagonists of vitamin D receptor signaling (AID 588541).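 Further: receptor activated by calcitriol during compound treatment; series mostly up to about 77 µM; on the % scale 0 is the no-effect control and ±100 the full control effect.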 The gist of the method:
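Antagonist-mode beta-lactamase reporter assay: HEK293T VDR-UAS-bla cells were exposed to titrated compound alongside 1-alpha,25-dihydroxyvitamin D3 at 3 nM final for 16 h. Values were normalized to the 50 nM agonist control and DMSO basal, with IC50 and efficacy from Hill equation fits.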

Assay [9] shares this target. Put plainly: qHTS assay for small molecule agonists of vitamin D receptor signaling (AID 588543).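 Further: 0% = DMSO basal and 100% = reference agonist control.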 The gist of the method:
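qHTS in agonist mode: compound titrations stimulate a VDR-driven β-lactamase reporter in HEK293T cells over 16 h at 37 °C. Response normalized to 50 nM 1α,25-dihydroxyvitamin D3 = 100%, DMSO = 0%; Hill fitting gives EC50 and maximal response.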

Assay [10] in a line: qHTS assay for small molecule agonists of retinoid X receptor alpha signaling (AID 588544).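 On activation: 0% = DMSO basal wells and 100% = reference agonist.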 To be noted: HEK293T RXRa-UAS-bla, beta-lactamase reporter, 18 h; 530 nm emission.
The target in assay [11] is Retinoic acid receptor RXR-alpha (Homo sapiens) (UniProt P19793). Described as above.
The target of assay [12] is Thyroid hormone receptor beta (Homo sapiens) (UniProt P10828). Put plainly: qHTS assay for small molecule agonists of thyroid hormone receptor beta signaling (AID 588545). The gist of the method:
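In this cell-based screen, titrated compounds act on HEK 293 cells held in medium with 2% charcoal/dextran FBS, NEAA and pyruvate for 18 hrs at 37 C. Responses are expressed relative to T3 (10 nM) as 100% and basal DMSO as 0%.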

Assay [13] can be described thus: qHTS assay for small molecule antagonists of retinoid X receptor alpha signaling (AID 588546; active means well fitted inhibition curve with a large enough effect in the signal ratio, with a control signal flat, not every such curve was filed as active; the % refers to the signal ratio;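 further: cells stimulated with 9-cis-retinoic acid as agonist; on the % scale 0 is the no-effect control and ±100 the full control effect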). To be noted: HEK293T RXRa-UAS-bla, beta-lactamase ratio, antagonist mode; measured here: W530 green channel, cytotoxicity proxy. The gist of the method: (§2)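 Beta-lactamase reporter inhibition, read as CCF4 fluorescence ratio (ex 405, em 460/530 nm) after 2 h at RT. HEK293T UAS-bla cells, 2500/well, were stimulated with 9-cis-RA at 500 or 100 nM final alongside test compound for 18 h at 37 C.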

Assay [14] deals with Retinoic acid receptor RXR-alpha (Homo sapiens) (UniProt P19793). The description is as above. To be noted: HEK293T RXRa-UAS-bla, beta-lactamase ratio, antagonist mode. The gist of the method:
as §2

Assay [15] is described as follows: qHTS assay for small molecule activators of the p53 signaling pathway (AID 651743; active means well fitted activation curve with a large enough effect in the signal ratio, not every such curve was filed as active; the % refers to the signal ratio; further: series mostly up to about 92 µM; % of control where 0% means no effect). To be noted: HCT-116 p53RE-bla, beta-lactamase FRET ratio, 16 h; activation: stronger effect = higher value. The gist of the method: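 Screen for p53 pathway agonists uses stably transfected p53RE-bla HCT-116 cells, 4,000 per well, treated 16 h at 37 C with compounds in DMSO.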
Assay [16] is described as follows: qHTS assay for small molecule activators of the nuclear factor-kappa B (NF-kB) signaling pathway (AID 651749; active means well fitted activation curve with a large enough effect in the signal ratio; the % refers to the signal ratio; further: series mostly up to about 77 µM; % of control where 0% means no effect). Conditions: NF-kB-bla ME-180 cells, beta-lactamase FRET ratio, 16 h; activation: stronger effect = higher value. The gist of the method: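 Stably transfected ME-180 line; NF-kB response element upstream of beta-lactamase. Treatment: compound or DMSO, 16 hr. Detection: fluorescent FRET substrate.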

Assay [17] has as its target Peroxisome proliferator-activated receptor alpha (Homo sapiens) (UniProt Q07869). Put plainly: qHTS assay for small molecule agonists of the peroxisome proliferator-activated receptor alpha (PPARalpha) signaling pathway (AID 651778; active means well fitted curve in the direction sought with a large enough effect; an effect the other way counts as inactive or inconclusive; further: % of control where 0% means no effect). To be noted: PathHunter PPARalpha complementation, chemiluminescence, 6 h; max response: stronger effect = higher value. The gist of the method: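 Chemiluminescence from complemented enzyme reported PPARalpha activation in cells after 6 hr of compound treatment at 37 C. The detection reagent was incubated for 60 min at room temperature, and compounds were scored as agonists.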

Assay [18] is described as follows: qHTS assay for small molecule agonists of the antioxidant response element (ARE) signaling pathway measured by Nrf2-dependant transcriptional activity (AID 720636; active means well fitted curve in the direction sought with a large enough effect in the repeat runs; an effect the other way counts as inactive or inconclusive;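 further: HepG2 cells with an ARE-driven luciferase reporter; % of control where 0% means no effect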). The gist of the method: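 Cells: ARE-luc HepG2 with Nrf2-responsive luciferase. Medium contained 1% dialyzed FBS. Compound exposure lasted 16 hr at 37 C and 5% CO2, followed by ONE-Glo luciferase detection.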

Assay [19] can be described thus: qHTS assay for small molecule agonists of the antioxidant response element (ARE) signaling pathway measured by Nrf2-dependant transcriptional activity - cell viability counter screen (AID 720653; active means well fitted curve in the direction sought with a large enough effect in the repeat runs; an effect the other way counts as inactive or inconclusive; further: on the % scale 0 is the no-effect control and ±100 the full control effect). To be noted: ARE-bla HepG2 viability, CellTiter-Glo ATP luminescence, 16 h; max response: stronger effect = lower value. The gist of the method: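 Cytotoxicity counter screen: intracellular ATP quantified by CellTiter-Glo luminescence in the same ARE-bla HepG2 plates, after 16 h compound exposure and a 2 h beta-lactamase substrate step.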

A short description of assay [20]: qHTS assay for cell viability of HEK293 cells (AID 743288; active means well fitted curve in the direction sought with a large enough effect; an effect the other way counts as inactive or inconclusive; further: on the % scale 0 is the no-effect control and ±100 the full control effect; nearly all actives have a fitted effect of over 50% in size). Conditions: ATP luminescence (CellTiter-Glo), 18 h; max response: stronger effect = lower value. The gist of the method: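 The Tox21 protocol used parental HEK293 cells treated for 18 h at 37 C with compounds delivered by pintool; ATP-coupled luminescence after 30 min at room temperature gave viability.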
Assay [21] in a line: qHTS assay for cell viability of the p53RE-bla HCT-116 cell line (AID 743292; active means well fitted curve in the direction sought with a large enough effect; an effect the other way counts as inactive or inconclusive; further: on the % scale 0 is the no-effect control and ±100 the full control effect; nearly all actives have a fitted effect of over 55% in size). The gist of the method: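 HCT-116 p53RE-bla cells seeded 4,000/well; 5 h at 37 C; compound (DMSO) added; 16 h at 37 C; CellTiter-Glo added, 30 min RT; luminescence read.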
Assay [22] has as its target Nuclear receptor subfamily 1 group I member 2 (Rattus norvegicus) (UniProt Q9R1A7). Put plainly: qHTS assay for small molecule activators of the rat pregnane X receptor (rPXR) signaling pathway (AID 651751; call rule not given here; further: 0% is about no effect). Conditions: rPXR reporter cells, luciferase (One-Glo), 24 h.
The nature of assay [23]: qHTS assay for small molecule activators of the human pregnane X receptor (PXR) signaling pathway (AID 720659; call rule not given here; further: 0% is about no effect).
Assay [24] is described as follows: qHTS assay for environmental chemicals that activate the Aryl hydrocarbon Receptor (AhR) signaling pathway (AID 651777; active means well fitted curve in the direction sought with a large enough effect; an effect the other way counts as inactive or inconclusive; further: nearly all actives have a fitted effect of over 15% in size; further: potency means the concentration at half of the fitted maximal effect; on activation: % of control where 0% means no effect). Conditions: 1A2-DRE human hepatoma cells, luciferase, 24 h; activation: stronger effect = higher value. The gist of the method: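 1A2-DRE human hepatoma reporter line; 1,200 cells/well; cmpd or DMSO 24 h, 37 C/5% CO2; One-Glo 30 min RT; luciferase lum.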

Assay [25] has as its target Peroxisome proliferator-activated receptor gamma (Homo sapiens) (UniProt P37231). Put plainly: qHTS assay for small molecule antagonists of peroxisome proliferator-activated receptor gamma signaling (AID 588537; active means well fitted inhibition curve with a large enough effect in the signal ratio, with a control signal flat, not every such curve was filed as active; the % refers to the signal ratio;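 further: reporter cells co-stimulated with 50 nM rosiglitazone agonist during compound treatment; % of control where 0% means no effect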). The gist of the method: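 Inhibitors of agonist-stimulated UAS-bla reporter activity were sought in HEK293 cells; rosiglitazone (50 nM) defined full signal and DMSO baseline. Curves fitted to Hill model gave IC50 and efficacy.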

Assay [26] addresses Thyroid hormone receptor beta (Homo sapiens) (UniProt P10828). Put plainly: qHTS assay for small molecule antagonists of thyroid hormone receptor beta signaling (AID 588547; active means well fitted inhibition curve with a large enough effect in the signal ratio, with a control signal flat, not every such curve was filed as active; the % refers to the signal ratio). To be noted: TR-UAS-bla HEK293, beta-lactamase ratio, antagonist mode, 18 h. The gist of the method: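 Inhibition of T3-driven (0.4nM final) beta-lactamase reporter activity was measured over 0.59 nM to 92 uM compound after 18 h at 37 C. The cells were GripTite HEK293 TR-UAS-bla in charcoal/dextran-stripped serum, with CCF4 ratio read-out and IC50 from Hill fits.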

Molecules are shown by their SMILES. Several values for one entry are separate records, joined by “and”; a condition that tells them apart may be missing. Identical values can stand only once. Results filed as inconclusive are left out. Activity calls are given as the source filed them. Unless noted, the call rests on the fitted dose curve.

Sequence of Glucocorticoid receptor (Homo sapiens) (P04150 whole entry, looked up): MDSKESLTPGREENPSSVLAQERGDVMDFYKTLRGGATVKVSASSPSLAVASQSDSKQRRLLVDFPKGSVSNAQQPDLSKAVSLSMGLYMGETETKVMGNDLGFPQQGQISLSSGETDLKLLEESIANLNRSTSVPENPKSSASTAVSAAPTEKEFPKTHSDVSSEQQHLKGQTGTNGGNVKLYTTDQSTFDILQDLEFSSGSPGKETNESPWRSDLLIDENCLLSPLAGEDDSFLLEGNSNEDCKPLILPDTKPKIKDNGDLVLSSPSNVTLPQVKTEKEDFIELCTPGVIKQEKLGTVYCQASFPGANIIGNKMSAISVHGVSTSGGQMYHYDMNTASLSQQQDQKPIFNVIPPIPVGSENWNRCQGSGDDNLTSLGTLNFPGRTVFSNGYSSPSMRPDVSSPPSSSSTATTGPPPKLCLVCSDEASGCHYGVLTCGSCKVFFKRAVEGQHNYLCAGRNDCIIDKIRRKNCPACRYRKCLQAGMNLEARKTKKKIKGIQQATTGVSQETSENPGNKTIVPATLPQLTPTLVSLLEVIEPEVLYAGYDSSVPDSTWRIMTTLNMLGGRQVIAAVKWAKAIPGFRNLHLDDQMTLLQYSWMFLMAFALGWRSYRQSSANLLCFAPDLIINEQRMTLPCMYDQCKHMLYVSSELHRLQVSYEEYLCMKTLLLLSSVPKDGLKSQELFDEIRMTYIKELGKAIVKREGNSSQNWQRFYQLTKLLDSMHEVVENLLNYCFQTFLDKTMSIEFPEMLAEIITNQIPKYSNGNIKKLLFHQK
Sequence of Vitamin D3 receptor (Homo sapiens) (P11473 whole entry, looked up): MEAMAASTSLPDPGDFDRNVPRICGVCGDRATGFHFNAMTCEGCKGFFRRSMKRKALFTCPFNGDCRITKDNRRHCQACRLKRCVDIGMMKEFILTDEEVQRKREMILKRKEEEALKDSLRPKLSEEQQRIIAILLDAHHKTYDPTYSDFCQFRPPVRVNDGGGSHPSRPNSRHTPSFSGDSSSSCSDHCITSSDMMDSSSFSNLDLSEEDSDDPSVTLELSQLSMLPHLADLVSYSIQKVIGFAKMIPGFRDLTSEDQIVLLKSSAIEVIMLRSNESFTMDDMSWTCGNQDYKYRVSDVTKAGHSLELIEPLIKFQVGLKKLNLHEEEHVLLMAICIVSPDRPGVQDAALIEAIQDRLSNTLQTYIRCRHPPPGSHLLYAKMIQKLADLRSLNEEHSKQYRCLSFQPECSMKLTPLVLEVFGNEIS
Sequence of Peroxisome proliferator-activated receptor delta (Homo sapiens) (Q03181 whole entry, looked up): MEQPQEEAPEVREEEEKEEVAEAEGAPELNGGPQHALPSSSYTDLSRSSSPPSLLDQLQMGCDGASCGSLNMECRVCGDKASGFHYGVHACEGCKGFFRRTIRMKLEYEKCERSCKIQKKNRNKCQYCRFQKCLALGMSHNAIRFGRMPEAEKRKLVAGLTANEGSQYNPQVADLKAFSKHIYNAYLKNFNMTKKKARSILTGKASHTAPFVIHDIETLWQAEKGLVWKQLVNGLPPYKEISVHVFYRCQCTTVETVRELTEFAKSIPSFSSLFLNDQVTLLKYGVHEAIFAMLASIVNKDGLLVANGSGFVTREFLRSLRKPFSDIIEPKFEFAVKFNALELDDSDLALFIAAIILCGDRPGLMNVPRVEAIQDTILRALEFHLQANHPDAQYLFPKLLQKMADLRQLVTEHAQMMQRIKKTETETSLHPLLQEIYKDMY
Sequence of Retinoic acid receptor RXR-alpha (Homo sapiens) (P19793 whole entry, looked up): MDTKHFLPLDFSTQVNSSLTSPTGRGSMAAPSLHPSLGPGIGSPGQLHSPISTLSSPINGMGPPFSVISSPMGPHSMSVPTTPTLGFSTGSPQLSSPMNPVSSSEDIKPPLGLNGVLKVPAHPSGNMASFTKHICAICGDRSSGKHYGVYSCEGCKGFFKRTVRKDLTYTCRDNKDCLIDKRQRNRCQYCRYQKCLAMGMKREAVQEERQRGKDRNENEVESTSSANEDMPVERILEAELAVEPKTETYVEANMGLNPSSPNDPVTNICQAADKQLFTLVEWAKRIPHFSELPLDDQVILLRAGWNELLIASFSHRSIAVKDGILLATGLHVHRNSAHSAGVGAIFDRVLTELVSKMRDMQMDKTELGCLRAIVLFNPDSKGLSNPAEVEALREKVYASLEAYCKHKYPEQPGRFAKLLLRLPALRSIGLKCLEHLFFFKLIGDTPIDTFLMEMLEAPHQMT
Sequence of Thyroid hormone receptor beta (Homo sapiens) (P10828 whole entry, looked up): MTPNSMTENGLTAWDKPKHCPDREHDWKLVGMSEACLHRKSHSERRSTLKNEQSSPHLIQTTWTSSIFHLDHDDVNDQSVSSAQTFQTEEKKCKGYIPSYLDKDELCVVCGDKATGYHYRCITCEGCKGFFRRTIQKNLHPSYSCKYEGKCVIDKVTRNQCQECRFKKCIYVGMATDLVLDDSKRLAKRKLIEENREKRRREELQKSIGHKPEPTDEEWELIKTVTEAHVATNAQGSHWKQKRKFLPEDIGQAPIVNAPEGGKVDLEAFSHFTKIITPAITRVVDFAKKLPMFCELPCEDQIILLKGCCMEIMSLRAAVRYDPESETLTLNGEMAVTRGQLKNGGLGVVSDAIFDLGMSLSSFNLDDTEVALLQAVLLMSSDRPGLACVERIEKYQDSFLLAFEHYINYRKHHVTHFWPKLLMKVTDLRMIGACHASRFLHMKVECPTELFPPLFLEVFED
Sequence of Bile acid receptor (Homo sapiens) (Q96RI1 whole entry, looked up): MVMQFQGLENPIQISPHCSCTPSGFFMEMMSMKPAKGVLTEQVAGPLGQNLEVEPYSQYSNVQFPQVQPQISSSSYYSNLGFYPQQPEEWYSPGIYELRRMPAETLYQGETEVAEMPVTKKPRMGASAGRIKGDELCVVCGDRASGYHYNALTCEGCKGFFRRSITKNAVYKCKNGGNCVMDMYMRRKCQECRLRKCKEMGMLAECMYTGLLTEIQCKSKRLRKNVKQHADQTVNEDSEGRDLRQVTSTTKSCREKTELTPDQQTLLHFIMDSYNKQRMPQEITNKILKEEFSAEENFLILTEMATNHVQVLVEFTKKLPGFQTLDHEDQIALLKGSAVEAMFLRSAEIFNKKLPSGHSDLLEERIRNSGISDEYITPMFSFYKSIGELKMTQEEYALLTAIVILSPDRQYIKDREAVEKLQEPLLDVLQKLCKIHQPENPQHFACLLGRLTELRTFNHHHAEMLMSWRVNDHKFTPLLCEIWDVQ
Sequence of Peroxisome proliferator-activated receptor alpha (Homo sapiens) (Q07869 whole entry, looked up): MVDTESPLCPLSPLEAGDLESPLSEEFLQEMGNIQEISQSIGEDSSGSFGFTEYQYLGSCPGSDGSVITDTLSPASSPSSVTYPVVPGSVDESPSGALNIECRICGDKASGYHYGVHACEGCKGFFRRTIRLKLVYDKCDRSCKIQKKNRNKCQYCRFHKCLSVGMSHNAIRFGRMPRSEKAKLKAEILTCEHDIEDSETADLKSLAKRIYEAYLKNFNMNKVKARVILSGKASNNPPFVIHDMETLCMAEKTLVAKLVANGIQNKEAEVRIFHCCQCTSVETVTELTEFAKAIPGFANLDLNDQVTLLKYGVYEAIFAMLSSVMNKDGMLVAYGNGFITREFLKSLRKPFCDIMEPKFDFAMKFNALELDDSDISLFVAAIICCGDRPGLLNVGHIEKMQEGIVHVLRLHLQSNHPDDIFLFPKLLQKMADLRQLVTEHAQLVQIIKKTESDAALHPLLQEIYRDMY
Sequence of Nuclear receptor subfamily 1 group I member 2 (Rattus norvegicus) (Q9R1A7 whole entry, looked up): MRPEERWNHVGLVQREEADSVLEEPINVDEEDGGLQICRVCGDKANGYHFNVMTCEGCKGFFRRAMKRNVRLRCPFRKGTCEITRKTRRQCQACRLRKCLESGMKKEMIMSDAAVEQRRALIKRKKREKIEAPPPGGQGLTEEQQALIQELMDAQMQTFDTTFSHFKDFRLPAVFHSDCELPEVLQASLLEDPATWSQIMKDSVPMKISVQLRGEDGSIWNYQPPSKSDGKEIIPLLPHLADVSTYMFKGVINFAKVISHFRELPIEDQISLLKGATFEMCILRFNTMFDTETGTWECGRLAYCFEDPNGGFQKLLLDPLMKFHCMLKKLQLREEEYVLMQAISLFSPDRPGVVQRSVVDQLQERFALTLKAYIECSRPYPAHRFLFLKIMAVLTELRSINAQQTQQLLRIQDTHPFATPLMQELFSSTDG
Sequence of Cytochrome P450 3A4 (Homo sapiens) (P08684 whole entry, looked up): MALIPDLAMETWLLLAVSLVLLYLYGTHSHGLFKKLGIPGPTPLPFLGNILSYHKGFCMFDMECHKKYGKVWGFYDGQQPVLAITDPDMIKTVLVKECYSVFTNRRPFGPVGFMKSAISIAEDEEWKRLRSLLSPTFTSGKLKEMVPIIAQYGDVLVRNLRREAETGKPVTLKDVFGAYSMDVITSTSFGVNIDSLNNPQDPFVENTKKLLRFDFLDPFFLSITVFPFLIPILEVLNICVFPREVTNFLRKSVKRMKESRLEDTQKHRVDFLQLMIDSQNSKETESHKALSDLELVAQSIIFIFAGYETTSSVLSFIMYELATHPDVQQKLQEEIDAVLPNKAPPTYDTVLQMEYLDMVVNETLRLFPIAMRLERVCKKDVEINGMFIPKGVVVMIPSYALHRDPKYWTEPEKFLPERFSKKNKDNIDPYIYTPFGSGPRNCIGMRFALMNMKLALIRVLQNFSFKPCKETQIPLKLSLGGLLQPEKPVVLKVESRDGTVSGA
Sequence of Peroxisome proliferator-activated receptor gamma (Homo sapiens) (P37231 whole entry, looked up): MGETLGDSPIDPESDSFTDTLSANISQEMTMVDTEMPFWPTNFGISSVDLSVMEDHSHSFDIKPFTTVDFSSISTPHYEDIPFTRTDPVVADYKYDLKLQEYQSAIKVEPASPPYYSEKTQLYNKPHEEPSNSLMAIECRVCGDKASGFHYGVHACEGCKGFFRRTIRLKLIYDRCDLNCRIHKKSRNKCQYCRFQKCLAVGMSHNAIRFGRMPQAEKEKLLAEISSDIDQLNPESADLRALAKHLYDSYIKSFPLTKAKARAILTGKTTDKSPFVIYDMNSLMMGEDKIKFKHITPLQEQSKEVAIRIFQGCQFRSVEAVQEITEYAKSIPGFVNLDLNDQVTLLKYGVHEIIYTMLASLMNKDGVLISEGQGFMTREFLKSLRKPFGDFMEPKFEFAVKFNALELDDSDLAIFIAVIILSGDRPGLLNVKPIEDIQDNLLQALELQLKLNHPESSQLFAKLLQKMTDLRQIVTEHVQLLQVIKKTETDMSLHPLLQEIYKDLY

Consider `Nc1ccc(Cl)cc1Cl`, for which the Potency result in [1] was “inactive”. Moreover, the activation in assay [2] was 0.621% (inactive) and -4.4% (inactive).
Turning to `c1ccc2c(c1)oc1ccccc12`, the values for the activation in assay [3], in [15] and in assay [16] were 0.193% (inactive), -2.47% (inactive) and -1.03% (inactive), respectively. Besides, the Potency result in assay [4], in [7], in [8], in [11], in assay [12] and in assay [18] was “inactive” throughout. The Potency result in assay [21] was “inactive”. In addition, the compound was called inactive in assay [5], in assay [9] and in assay [23]. Also, the max response in assay [6] was 3.99%; in assay [10], -6.25%; in assay [13] it was -9.11%; in [14] it was 10.8% (inactive); in assay [17], 0.628% (inactive); in assay [19], -12.3% (inactive). Moreover, the max response was -8.74% (inactive) in [20] and -0.589% (inactive) in [22].
Consider `Nc1ccccc1O`, for which, in assay [2], the activation is -1.93% (inactive). For the same compound, the result in assay [5] was inactive. Moreover, the Potency in assay [24] is 12.6 µM (active).
As to `CNC(=O)O/N=C(\C)SC`, the activation in assay [3] was -2.31% (inactive); in [15], -0.165% (inactive); in [16], -0.423% (inactive); in assay [24], -1.88% (inactive). The Potency entry in [4], in assay [7], in [25], in assay [8], in [11] and in [12] was “inactive” in each case. The Potency entry in assay [18] and in assay [21] was “inactive” throughout. The call in assay [5] was inactive. Moreover, the max response is 24.5% in assay [6]; -25.7% in assay [10]; -3.33% in [13]; 8.15% (inactive) in assay [14]; -0.714% (inactive) in assay [17]; -4.43% (inactive) in assay [19]. Further, the max response in assay [20] is -6.55% (inactive); in [22], -0.197% (inactive). Besides, the activity change % (negative = inhibition) in assay [26] is -8.81% (inactive).

Values taken from PubChem BioAssay (NCATS).
